# A number with no mark means an inactive call.
# Compound: C#CCNC(=O)CCSSCCC(=O)NCCc1ccc(C=O)c(C=O)c1
# Experiment: lysine labeling ratio R10:1 (500 µM / 50 µM probe), SILAC-ABPP in living cells; higher = lower intrinsic lysine reactivity toward the probe, active = 2 or less
# Conditions: HeLa; probe concentrations 500 vs 50 µM
# In short: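 For each lysine, R is the median over forward and reverse replicates of the filtered median MS1 peptide ratio of high probe to low probe. The probe, an alkyne-tagged, disulfide-linked lysine probe, was given at 500 µM or 50 µM to living SILAC light and heavy HeLa cells in PBS at room temperature, with label swaps. Values are capped at 20.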
# Sequence of UniProt Q8TCZ2 (Q8TCZ2 whole entry): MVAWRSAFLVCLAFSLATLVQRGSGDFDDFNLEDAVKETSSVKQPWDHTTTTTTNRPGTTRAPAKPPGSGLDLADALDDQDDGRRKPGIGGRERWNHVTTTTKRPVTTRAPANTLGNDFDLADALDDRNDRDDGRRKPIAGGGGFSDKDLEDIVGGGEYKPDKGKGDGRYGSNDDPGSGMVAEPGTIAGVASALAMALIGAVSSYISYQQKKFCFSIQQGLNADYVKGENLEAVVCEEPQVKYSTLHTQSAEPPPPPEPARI
# Sequence of UniProt P07996 (P07996 whole entry, looked up): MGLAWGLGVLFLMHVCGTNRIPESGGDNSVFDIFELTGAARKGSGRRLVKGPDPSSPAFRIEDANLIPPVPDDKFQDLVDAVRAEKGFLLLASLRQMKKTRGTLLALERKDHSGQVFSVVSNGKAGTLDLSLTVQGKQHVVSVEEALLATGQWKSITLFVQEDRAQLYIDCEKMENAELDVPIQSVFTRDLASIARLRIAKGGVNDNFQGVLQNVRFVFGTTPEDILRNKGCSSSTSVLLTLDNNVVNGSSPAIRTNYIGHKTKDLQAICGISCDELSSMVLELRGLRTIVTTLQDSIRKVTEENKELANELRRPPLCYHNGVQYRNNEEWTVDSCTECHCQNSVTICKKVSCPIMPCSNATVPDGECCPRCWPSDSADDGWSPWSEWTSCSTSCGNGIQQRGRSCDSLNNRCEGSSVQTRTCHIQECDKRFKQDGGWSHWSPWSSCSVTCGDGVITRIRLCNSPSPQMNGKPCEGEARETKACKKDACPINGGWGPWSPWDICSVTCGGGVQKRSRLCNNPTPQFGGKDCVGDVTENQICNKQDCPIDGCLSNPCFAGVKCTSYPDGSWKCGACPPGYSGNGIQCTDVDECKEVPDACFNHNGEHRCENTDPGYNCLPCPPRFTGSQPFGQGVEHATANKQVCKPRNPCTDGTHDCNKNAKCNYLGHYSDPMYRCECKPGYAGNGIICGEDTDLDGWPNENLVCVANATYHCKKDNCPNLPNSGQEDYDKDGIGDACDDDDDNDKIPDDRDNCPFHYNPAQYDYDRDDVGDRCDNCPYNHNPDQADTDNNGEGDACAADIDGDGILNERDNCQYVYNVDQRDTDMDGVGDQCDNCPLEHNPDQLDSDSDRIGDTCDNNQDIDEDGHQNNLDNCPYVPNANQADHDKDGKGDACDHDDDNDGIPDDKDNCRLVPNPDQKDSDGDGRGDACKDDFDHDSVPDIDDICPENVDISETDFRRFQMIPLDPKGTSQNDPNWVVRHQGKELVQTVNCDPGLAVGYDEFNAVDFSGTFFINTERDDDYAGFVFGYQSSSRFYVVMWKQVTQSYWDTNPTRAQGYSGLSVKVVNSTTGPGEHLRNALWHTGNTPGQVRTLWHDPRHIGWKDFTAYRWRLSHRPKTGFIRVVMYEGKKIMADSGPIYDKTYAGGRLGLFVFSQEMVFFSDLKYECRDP
# Sequence of UniProt P08648 (P08648 whole entry): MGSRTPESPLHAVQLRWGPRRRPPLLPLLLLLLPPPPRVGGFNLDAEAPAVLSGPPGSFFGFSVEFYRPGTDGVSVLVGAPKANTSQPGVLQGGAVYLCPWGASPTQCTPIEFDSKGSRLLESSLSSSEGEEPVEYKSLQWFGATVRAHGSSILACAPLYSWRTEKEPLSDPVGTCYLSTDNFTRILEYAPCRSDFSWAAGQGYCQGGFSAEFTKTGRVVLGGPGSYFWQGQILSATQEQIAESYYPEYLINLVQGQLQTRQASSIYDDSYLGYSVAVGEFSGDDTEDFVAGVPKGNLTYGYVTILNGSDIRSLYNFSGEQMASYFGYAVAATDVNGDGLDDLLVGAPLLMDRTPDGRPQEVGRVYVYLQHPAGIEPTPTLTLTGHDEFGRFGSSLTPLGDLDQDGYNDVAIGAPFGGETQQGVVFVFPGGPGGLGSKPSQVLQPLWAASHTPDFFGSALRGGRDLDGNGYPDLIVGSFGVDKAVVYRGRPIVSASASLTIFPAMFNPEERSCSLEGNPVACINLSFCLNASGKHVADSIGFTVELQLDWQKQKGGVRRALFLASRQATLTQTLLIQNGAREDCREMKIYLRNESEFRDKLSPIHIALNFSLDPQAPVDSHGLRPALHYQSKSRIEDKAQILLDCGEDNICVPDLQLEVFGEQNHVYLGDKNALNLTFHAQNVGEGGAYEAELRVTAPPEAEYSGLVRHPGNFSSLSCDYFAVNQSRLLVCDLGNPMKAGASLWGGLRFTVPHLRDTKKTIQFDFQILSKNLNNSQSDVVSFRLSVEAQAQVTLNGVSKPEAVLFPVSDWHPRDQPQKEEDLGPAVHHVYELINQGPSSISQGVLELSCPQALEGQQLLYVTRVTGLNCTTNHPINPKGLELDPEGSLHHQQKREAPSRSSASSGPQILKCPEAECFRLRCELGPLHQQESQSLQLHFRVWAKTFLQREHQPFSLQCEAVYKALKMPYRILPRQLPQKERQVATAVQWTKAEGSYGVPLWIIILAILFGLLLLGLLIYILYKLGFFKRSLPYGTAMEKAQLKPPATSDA
# Sequence of UniProt Q9Y4D7 (Q9Y4D7 whole entry): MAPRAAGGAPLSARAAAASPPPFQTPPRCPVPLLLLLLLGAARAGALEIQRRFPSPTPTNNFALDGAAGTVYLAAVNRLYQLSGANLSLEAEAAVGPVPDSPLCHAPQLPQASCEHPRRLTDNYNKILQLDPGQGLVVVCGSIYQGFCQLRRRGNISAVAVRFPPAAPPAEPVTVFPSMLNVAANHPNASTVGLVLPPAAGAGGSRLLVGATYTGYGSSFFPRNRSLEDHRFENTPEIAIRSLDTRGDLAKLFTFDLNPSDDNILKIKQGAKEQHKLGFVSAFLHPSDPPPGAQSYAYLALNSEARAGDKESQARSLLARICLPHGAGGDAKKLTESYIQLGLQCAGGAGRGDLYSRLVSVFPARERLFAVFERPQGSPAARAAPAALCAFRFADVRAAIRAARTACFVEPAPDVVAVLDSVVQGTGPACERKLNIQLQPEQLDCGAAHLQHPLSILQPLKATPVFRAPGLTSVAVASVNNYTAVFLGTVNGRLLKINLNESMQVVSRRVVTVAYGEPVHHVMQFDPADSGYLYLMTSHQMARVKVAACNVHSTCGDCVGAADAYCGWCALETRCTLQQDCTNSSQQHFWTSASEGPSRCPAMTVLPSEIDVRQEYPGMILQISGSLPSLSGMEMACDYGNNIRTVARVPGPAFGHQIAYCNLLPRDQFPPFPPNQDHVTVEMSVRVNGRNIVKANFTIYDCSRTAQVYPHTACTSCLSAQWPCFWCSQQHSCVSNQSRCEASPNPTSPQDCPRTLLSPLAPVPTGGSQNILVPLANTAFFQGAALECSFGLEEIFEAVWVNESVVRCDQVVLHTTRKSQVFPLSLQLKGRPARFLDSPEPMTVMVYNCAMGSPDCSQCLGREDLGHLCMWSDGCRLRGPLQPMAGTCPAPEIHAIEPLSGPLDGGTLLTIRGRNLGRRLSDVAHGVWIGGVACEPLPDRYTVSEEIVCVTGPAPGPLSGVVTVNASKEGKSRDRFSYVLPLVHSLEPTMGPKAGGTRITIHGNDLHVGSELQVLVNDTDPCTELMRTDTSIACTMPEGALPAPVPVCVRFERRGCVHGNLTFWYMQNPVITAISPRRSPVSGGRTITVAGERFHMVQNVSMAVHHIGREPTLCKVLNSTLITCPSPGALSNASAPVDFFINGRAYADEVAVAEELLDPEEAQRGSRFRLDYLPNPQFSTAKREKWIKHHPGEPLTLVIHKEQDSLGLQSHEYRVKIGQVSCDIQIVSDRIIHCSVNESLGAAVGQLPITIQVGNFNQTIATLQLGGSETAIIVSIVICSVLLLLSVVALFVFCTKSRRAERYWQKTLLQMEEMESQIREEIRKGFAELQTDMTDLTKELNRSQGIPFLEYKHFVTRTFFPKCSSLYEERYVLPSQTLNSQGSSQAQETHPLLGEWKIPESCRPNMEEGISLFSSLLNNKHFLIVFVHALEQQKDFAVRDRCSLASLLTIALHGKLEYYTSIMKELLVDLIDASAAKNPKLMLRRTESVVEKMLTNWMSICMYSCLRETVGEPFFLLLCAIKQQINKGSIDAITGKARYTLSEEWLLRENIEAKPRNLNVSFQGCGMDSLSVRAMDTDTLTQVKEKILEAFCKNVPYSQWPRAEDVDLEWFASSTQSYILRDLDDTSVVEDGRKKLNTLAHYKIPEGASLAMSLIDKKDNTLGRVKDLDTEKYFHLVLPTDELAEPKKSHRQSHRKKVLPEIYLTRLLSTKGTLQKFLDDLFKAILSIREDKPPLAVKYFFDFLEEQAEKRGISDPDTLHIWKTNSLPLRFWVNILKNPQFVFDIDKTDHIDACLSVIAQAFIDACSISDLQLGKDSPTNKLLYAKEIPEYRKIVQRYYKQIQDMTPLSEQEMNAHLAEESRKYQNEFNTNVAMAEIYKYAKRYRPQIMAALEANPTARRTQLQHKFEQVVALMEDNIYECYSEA
# Sequence of UniProt P30044 (P30044 whole entry): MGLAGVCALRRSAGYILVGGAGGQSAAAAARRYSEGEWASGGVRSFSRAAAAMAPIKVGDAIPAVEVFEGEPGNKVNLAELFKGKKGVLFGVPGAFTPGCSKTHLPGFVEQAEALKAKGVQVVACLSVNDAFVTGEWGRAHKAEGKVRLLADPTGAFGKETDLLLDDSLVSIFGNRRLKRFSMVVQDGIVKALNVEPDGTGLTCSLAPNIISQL
# Sequence of UniProt Q03405 (Q03405 whole entry): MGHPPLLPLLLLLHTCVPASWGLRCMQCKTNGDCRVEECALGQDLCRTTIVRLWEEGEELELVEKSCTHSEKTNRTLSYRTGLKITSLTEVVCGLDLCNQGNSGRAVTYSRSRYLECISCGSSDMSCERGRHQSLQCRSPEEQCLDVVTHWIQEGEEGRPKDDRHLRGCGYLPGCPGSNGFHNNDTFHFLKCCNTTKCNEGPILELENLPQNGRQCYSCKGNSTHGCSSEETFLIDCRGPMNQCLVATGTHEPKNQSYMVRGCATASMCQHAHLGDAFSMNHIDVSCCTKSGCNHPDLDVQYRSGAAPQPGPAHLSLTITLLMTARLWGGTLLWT
# Sequence of UniProt P61604 (P61604 whole entry): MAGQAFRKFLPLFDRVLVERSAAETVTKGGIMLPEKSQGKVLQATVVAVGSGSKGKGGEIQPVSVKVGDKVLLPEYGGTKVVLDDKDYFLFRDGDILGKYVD
row,Target,lysine labeling ratio R10:1
1,EZR (lysine site: K143) (UniProt P15311),2.46
2,MSN (lysine site: K316) (UniProt P26038),1.47 (active)
3,GPC1 (lysine site: K347) (UniProt P35052),4.46
4,PLAUR (lysine site: K29) (UniProt Q03405),3.61
5,APP (lysine site: K521) (UniProt P05067),5.65
6,PLS3 (lysine site: K335) (UniProt P13797),0.765 (active)
7,EPHA2 (lysine site: K162) (UniProt P29317),5.99
8,ANXA7 (lysine site: K268) (UniProt P20073),2.89
9,UniProt P02533 (lysine site: K297),2.74
10,HSP90AB1 (lysine site: K624) (UniProt P08238),7.02
11,ATAD3B (lysine site: K135) (UniProt Q5T9A4),2.68
12,THBS1 (lysine site: K919) (UniProt P07996),1.72 (active)
13,RPL3 (lysine site: K250) (UniProt P39023),2.54
14,HSPE1 (lysine site: K86) (UniProt P61604),1.85 (active)
15,CDH13 (lysine site: K74) (UniProt P55290),5.06
16,UniProt P62913 (lysine site: K154),2.92
17,UniProt Q15149 (lysine site: K1725),1.57 (active)
18,UniProt Q5XKE5 (lysine site: K350),4.43
19,UniProt P46781 (lysine site: K66),2.63
20,EEF2 (lysine site: K439) (UniProt P13639),1.76 (active)

row,Target,lysine labeling ratio R10:1
1,PRDX5 (lysine site: K142) (UniProt P30044),1.62 (active)
2,CD99L2 (lysine site: K86) (UniProt Q8TCZ2),3.94
3,MCAM (lysine site: K182) (UniProt P43121),3.4
4,UniProt Q16363 (lysine site: K1068),2.52
5,CLTC (lysine site: K1501) (UniProt Q00610),2.77
6,UniProt P62273 (lysine site: K33),1.51 (active)
7,UniProt O60462 (lysine site: K547),4.2
8,UniProt Q8WXI7 (lysine site: K12412),1.99 (active)
9,PLXND1 (lysine site: K1182) (UniProt Q9Y4D7),0.824 (active)
10,FLNA (lysine site: K2000) (UniProt P21333),1.14 (active)
11,ITGA5 (lysine site: K943) (UniProt P08648),2.54
12,ALCAM (lysine site: K75) (UniProt Q13740),9.89
13,CCDC124 (lysine site: K94) (UniProt Q96CT7),4.68
14,UniProt P60709 (lysine site: K18),4.98
15,LAMA5 (lysine site: K255) (UniProt O15230),2.33
16,PABPC1 (lysine site: K157) (UniProt P11940),1.38 (active)
17,ATP1B1 (lysine site: K288) (UniProt P05026),13.2
18,GALNT2 (lysine site: K363) (UniProt Q10471),3.95
19,CCT8 (lysine site: K20) (UniProt P50990),2.11
20,SLC3A2 (lysine site: K615) (UniProt P08195),3.54
